# Tested on: LOC_OS07G07230-cb001
# Assay: thermal shift delta Tm vs DMSO control; higher = stronger stabilization (binding)
# Details: 12.5 µM; protein concentration 2 µM
# Method in brief: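 Compounds dissolved in DMSO were added to purified rice kinase domain constructs, which had been expressed in E. coli, for differential scanning fluorimetry. Each well held 19.5 μl of 2 μM kinase in 100 mM potassium phosphate pH 7.5, 150 mM NaCl, 10% glycerol and 5 × SYPRO Orange. Fluorescence was followed from 25°C to 95°C at a rate of 0.05°C/s. Shifts in Boltzmann-fitted melting temperature are triplicate means relative to DMSO-only protein.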
row,SMILES,thermal shift delta Tm [°C]
1,COc1cc(Nc2ncc(F)c(Nc3ccc4c(n3)NC(=O)C(C)(C)O4)n2)cc(OC)c1OC [R406 (free base)],-0.18
2,Cc1ccc(S(=O)(=O)/C=C/C#N)cc1,-0.21
3,O=c1c(O)c(-c2ccc(O)c(O)c2)oc2cc(O)cc(O)c12 [Quercetin],-0.07
4,C[C@H]1CNC(=O)c2cnn3ccc(nc23)N[C@H](C)c2cc(F)ccc2O1,0.8
5,C[C@@H](Nc1cc(F)cc(F)c1)c1cc(C(=O)N(C)C)cc2c(=O)cc(N3CCOCC3)oc12,0.35
6,Nc1cccc(-c2cc3c(Oc4cccc(O)c4)ncnc3[nH]2)c1,-0.21
7,"CC[C@H](CO)Nc1nc(NCc2ccccc2)c2ncn(C(C)C)c2n1 [Roscovitine (Seliciclib,CYC202)]",0.44
8,CCn1c(=O)c(-c2ccc(Cl)cc2Cl)cc2cnc(Nc3ccc(N4CCNCC4)c(F)c3)nc21,4.1
9,Cc1c[nH]c2nc(Nc3ccc(N4CCN(C)CC4)c(F)c3)nc(-c3cccc(CC#N)c3)c12,0.57
10,N#C/C(=C(/N)Sc1ccc(N)cc1)c1ccccc1C(F)(F)F,0.16
11,FC(F)(F)c1ccc(CNc2ccc(Cc3c[nH]c4ncc(Cl)cc34)cn2)cn1 [Pexidartinib (PLX3397)],-0.31
12,COc1cc(N2CCC(N(C)C)CC2)ccc1Nc1ncc(Cl)c(Nc2ccccc2P(C)(C)=O)n1,0.35
13,CCN(CC)CCNC(=O)c1c(C)[nH]c(/C=C2\C(=O)Nc3ccc(F)cc32)c1C [Sunitinib Malate],0.56
14,CCC(=O)Nc1cccc(Oc2nc(Nc3ccc(N4CCN(C)CC4)cc3OC)ncc2Cl)c1,0.4
15,Cn1c(Nc2ccc(C(F)(F)F)cc2)nc2cc(Oc3ccnc(-c4ncc(C(F)(F)F)[nH]4)c3)ccc21,-0.2
16,CCOc1cc(N2CCC(O)CC2)ccc1Nc1ncc2c(n1)N(C)c1ccccc1C(=O)N2C,0.47
17,O=C(O)c1ccc(Nc2ncc3c(n2)-c2ccc(Cl)cc2C(c2c(F)cccc2F)=NC3)cc1,0.33
18,C[C@@H]1CN(C(=O)c2ccc(NC(=O)c3cc(O[C@H](C)c4c(Cl)ccc(F)c4Cl)c(N)nn3)cc2)C[C@H](C)N1 [Ensartinib (X-396)],0.35
19,COc1ccc(F)c(F)c1C(=O)c1cnc(NC2CCN(S(C)(=O)=O)CC2)nc1N,0.3
20,N#Cc1cnc(Nc2cc(NC[C@H]3CNCCO3)c(C(F)(F)F)cn2)cn1,0.52
21,O=c1nc(N2CCOCC2)oc2c(-c3cccc4c3sc3ccccc34)cccc12,0.66
22,Cc1nc(Nc2ncc(C(=O)Nc3c(C)cccc3Cl)s2)cc(N2CCN(CCO)CC2)n1 [Dasatinib],1.1
23,Cc1cc(Nc2cc(N3CCN(C)CC3)nc(/C=C/c3ccccc3)n2)n[nH]1 [ENMD-2076 L-(+)-Tartaric acid],0.39
